Source: PubChem BioAssay AID1239 (SRMLSC, 2008)
In all, about 190,000 compounds went through this assay and about 3,100 (1.6%) were called active. The full list was thinned out, with actives kept by preference. Values without a mark were called inactive. No stated cut-off is given here; in the data, active means fold change above about 3.3; inconclusive means no clear call, values can overlap the other calls; inactive means below that.

Experiment: NF-kB upregulation, human neuronal cells – cell-based, HTS, primary screen (AID 1239)
Details: NF-kB reporter expression, at 12.5 µM, hits give high values

Compound	fold change
O=C(c1ccccc1)N1CCN(C(=O)N2CCCCC2)CC1	1.3
O=C(/C=C/c1ccc(Cl)cc1)Nc1ccc(Br)cn1	1.07
O=C(O)c1cccc(N=NN2CCCCCC2)c1	5.59 (active)
COc1ccc(-c2cn3cccnc3n2)cc1	2.19
CC(C)CNC(=O)c1cc(-c2ccc(Br)cc2)on1	0.98
COc1ccc(CCNC(=O)CC2SC(=Nc3cc(C)cc(C)c3)NC2=O)cc1OC (stereo unspecified)	0.95
c1ccc2sc(NN=C3CCCC3)nc2c1	8.8 (active)
Cc1cccc(-n2c(C)cc(/C=N\NC(=O)c3cccs3)c2C)c1	0.9
Cc1cc(NC(=O)Nc2ccccc2[N+](=O)[O-])no1	1.12
CC(C)(C)N(CC#CCC(O)(c1ccccc1)C1CCCC1)CCO (stereo unspecified)	1.15
CSc1ccccc1C(=O)NCc1ccccc1	1.09
Cc1cc(N)n2nc(-c3ccc(C(C)(C)C)cc3)cc2n1	5.07 (active)
O=C(Nc1ccc(-c2nnc(-c3ccccc3)o2)cc1)C1CCCO1 (stereo unspecified)	4.06 (active)
CN(CCN1CCOCC1)Cc1nc(-c2ccc3c(c2)OCO3)no1	1.23
CCN(C(=O)c1ccc(Br)cc1)c1ccccc1	1.19
Cc1ccnc(Nc2nc3ccccc3s2)n1	4.25 (active)
CCCC(=O)Nc1cccc(-c2cn3ccsc3n2)c1	1.3
COc1ccc(/C=C/C(=O)Nc2ccc3c(c2)OCCO3)cc1OC	0.68
CN(C)CCOCCOc1ccc(Cl)c2ccccc12	0.97
N/C(=N\OC(=O)Cc1ccc([N+](=O)[O-])cc1)c1ccccn1	1.74
CCOc1ccc2nc(NCCNS(=O)(=O)c3ccccc3)c(C#N)cc2c1	1.4
Cc1nn(-c2ccccc2)c2c1C(c1cccc([N+](=O)[O-])c1)N(c1ccccc1)C(=O)N2 (stereo unspecified)	1.17
CC(=O)C1(C)N(O)C(C)(C)C(c2cccs2)=[N+]1[O-] (stereo unspecified)	0.95
CCn1nnnc1SCC(=O)c1ccc(C)cc1C	3.65 (active)
C/C(=N/OC(=O)c1c(-c2c(F)cccc2Cl)noc1C)c1cnccn1	1.2
Cn1c(-c2ccco2)nc2cc3ccccc3cc21	6.6 (active)

Compound	fold change
COn1c(-c2ccc(Cl)cc2Cl)nc2ncccc21	1.29
CCN1C(=O)/C(=c2\s/c(=C3\Sc4ccccc4N3C)c(=O)n2C)N(C)C1=S	1.16
N/C(=N\OC(=O)/C=C/c1ccccc1)c1ccc(Br)cc1	1.46
CCCn1c(NC(=O)C23CC4CC(CC(O)(C4)C2)C3)nc2ccccc21	0.92
S=C(Nc1cccc(Cl)c1)Nc1ccc2cn[nH]c2c1	1.36
CN1CCN(/N=C/c2ccc(-c3ccc([N+](=O)[O-])cc3)o2)CC1	1.75
c1ccc2[nH]c(-c3nc4ccccc4[nH]3)nc2c1	2.17
CC(C)(C)C1CCC(C(=O)Nc2cccnc2)CC1 (stereo unspecified)	0.97
COc1ccc(CNc2c(CO)cnc3c2cnn3C)cc1	1.06
CCOc1ccc(C(C)=O)cc1CSc1nnc(-c2ccncc2)n1CCOC	0.95
CN1c2ccccc2-c2nc3ccccc3n2C1c1ccco1 (stereo unspecified)	1.03
COc1ccc(OC)c(NC(=O)CN2CCN(C(=O)c3ccco3)CC2)c1	1.07
CCCCC(CC)CNC(=O)C(=O)C1C(=O)Nc2ccccc21 (stereo unspecified)	1.17
O=C(CSc1nc2ccc(Nc3nc(N4CCOCC4)nc(N4CCOCC4)n3)cc2s1)NCc1ccco1	1.02
Cc1noc(C)c1/C=N/Nc1ccc2ccccc2n1	4.12 (active)
O=C1/C(=C/c2cccs2)CCc2ccccc21	5.83 (active)
CCCCCC(=O)Nc1ccc(-c2cn3cccnc3n2)cc1	0.94
COc1ccc(-c2noc(CSc3ccc(C)cc3)n2)cc1	1.04
COc1cc(CN2CCNC(=O)C2CC(=O)NCCc2ncccc2C)cc(OC)c1 (stereo unspecified)	1.05
O=C(OCc1ccc(Br)cc1)c1cccc(-c2nnc(-c3ccccc3)o2)c1	1.7
CC(C)n1c(=O)[nH]c2cc(C(=O)Nc3ccccc3)ccc21	1.9
COc1cc(/C=N/O)ccc1OCc1ccc([N+](=O)[O-])cc1	6.35 (active)
NC(=O)COC(=O)/C=C/c1ccc2ccccc2n1	0.97
O=C(Nc1ccc(Cl)cn1)c1ccc2c(c1)OCCO2	5.18 (active)
O=C(Nc1cccc(S(=O)(=O)Nc2ccc(Cl)cc2)c1)c1ccc2c(c1)OCCO2	0.68
